# Several values for one entry are separate records, joined by “and”; a condition that tells them apart may be missing. Equal entries are not always repeated. Screen size: about 320,000 compounds; about 2,100 (0.66%) were called active. Roughly 53% stayed inconclusive and do not appear here. The sample holds actives, similar compounds and a random draw of the others, so the mix is not that of the screen. Calls follow the shape of the dose curve; as a rule, active = well fitted inhibition curve with a large enough effect in the signal ratio, with a control signal flat (not every such curve was filed as active); inconclusive = small, poorly fitted or top-dose-only effect, or effect the other way, or a change in a side signal; inactive = flat fitted curve, though single readings scatter; the % refers to the signal ratio.
# Experiment: qHTS Assay for Lipid Storage Modulators in Drosophila S3 Cells;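 as to cell number change: cells counted by Cell Tracker Red CMTPX staining in the red channel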; as to lipid storage change, negative = inhibition: % is scaled to controls: 0 for no effect and ±100 for the full control effect
# Settings: BODIPY lipid droplet fluorescence, 18-24 h, cells fed with added oleic acid; cell number change: measured here: cell count max response; series mostly up to 46.1 µM; lipid storage change, negative = inhibition: at the top concentration
# Summary of the method: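 Drosophila S3 cells got compounds at several concentrations plus oleic acid (400 uM solution). Laser-scanning cytometry with 488 nm excitation read lipid droplets at 500-530 nm and cells at 575-640 nm. Percent activity was relative to 20 uM Triacsin C.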
# Potency is read from the fitted curve at half-maximal effect.
Compound,Potency,cell number change [%],"lipid storage change, negative = inhibition",outcome
COc1ccc(NC(=O)C2CCCN(S(=O)(=O)c3ccc4c(c3)oc(=O)n4C)C2)c(OC)c1 (stereo not given),,13.3,,inactive
Cc1ccc(S(=O)(=O)N(C)/N=C/c2ccc(N(C)C)cc2)cc1,,12.7,7.16% (inactive),
CC(=O)c1ccc(NC(=O)CSc2nnc(C3CC3)n2C)cc1,1.84 µM (active),24.2,,
C[C@H](NC(=O)C1(c2ccccc2)CCN(C(=O)[C@H]2CSCN2C(=O)OC(C)(C)C)CC1)C(=O)O,-15.3% and -9.67%,,,
CN(C(=O)c1ccc(NC(=O)C2CC=CCC2C(=O)O)cc1)c1ccccc1 (stereo not given),,2.31,-13.4% (inactive),
CC(C)c1ccc(/C=N/NC(=O)CC(=O)NC2CCCCC2)cc1,,0.119,20.4% (inactive),
NC(=O)CSc1nc(N)c2c3c(sc2n1)CCCCC3,,-16.5,12.7% (inactive),
COc1ccc(-c2cc(C(=O)Nc3nc4ccccc4s3)c3ccccc3n2)cc1OC,,2.3,24.3% (inactive),
Cc1ccc(S(=O)(=O)Nc2ccc3c(c2)nc(CCN2CCN(c4ccccn4)CC2)n3C)cc1,16.4 µM (active),24.4,,
COC(=O)c1cn(CC(=O)N2C(C)CCCC2C)c2ccccc12 (stereo not given),,9.64,1.45% (inactive),
CCn1ncc(-c2csc(N)n2)c1C,,9.82,9.04% (inactive),
CCCc1nnc(NC(=O)CCS(=O)(=O)c2ccccc2)s1,1.46 µM (active),3.42,,
Cc1ccc(NC2CCCN(C(=O)c3ccoc3)C2)cc1C (stereo not given),,-11.9,-3.71% (inactive),
Cc1cccc(/C=N/NC(=O)c2cc(Br)ccc2O)n1,,0.985,6.34% (inactive),
CN(Cc1c(F)cccc1Cl)C(=O)c1cc2ccccc2o1,,,,inactive
COc1ccc(N(C)S(=O)(=O)c2cccc(C(=O)Nc3nnc(C4CC4)s3)c2)cc1,,,-3.22% (inactive),
Cc1ccc2cccc(Oc3nnnn3-c3ccccc3)c2n1,,10.6,,inactive
Cc1ccc(/C=N/N2CCN(Cc3ccc(Cl)cc3)CC2)o1,,-6.6,-1.89% (inactive),
CC(CC(=O)O)CC1=NS(=O)(=O)c2ccccc2N1 (stereo not given),13 µM (active),-6.45,,
COc1ccc(CSc2nncn2C)cc1[N+](=O)[O-],,-11.4,18.5% (inactive),
CC(=O)N1CCN(c2ccccc2NC(=O)COc2cc(C)cc(C)c2)CC1,,13.5,-100% (inactive),
O=C(O)CN1C(=O)SC(Nc2ccccc2)C1=O (stereo not given),,7.54,,inactive
CCc1nn(CC(=O)NCCCN(CC)c2cccc(C)c2)c(=O)c2cc3occc3n12,,-11.1,8.48% (inactive),

Compound,Potency,cell number change [%],"lipid storage change, negative = inhibition",outcome
CCN(CC)c1ccc(/C=C(\C#N)C(N)=O)cc1,,-5.93,-7.84% (inactive),
Cc1cc(SCC(=O)Nc2ncc(Cl)cc2Cl)nc2ccccc12,,19.1,-0.799% (inactive),
O=C(CCCOc1ccccc1)Nc1cccc(S(=O)(=O)N2CCCCCC2)c1,0.651 µM (active),-1,,
CCC(=O)N/N=C/c1ccc(-c2ccc([N+](=O)[O-])cc2)o1,,3.62,20.1% (inactive),
Cc1cc(C)n(-c2ccc(C(=O)NCc3ccc4c(c3)OCO4)cc2)n1,,-26,22% (inactive),
CCOc1ccc(Cc2c(Cl)nc(N)nc2Cl)cc1,,,,inactive
Cc1ccc(C)c(/C=C2\CCn3c2nc2cc(C(=O)O)ccc2c3=O)c1,,6.53,-0.517% (inactive),
COC(=O)/C(C#N)=C\c1c(OC)[nH]c2ccccc12,,-7.03,,inactive
O=C(CSc1nccn1Cc1ccco1)Nc1ccccc1,,2.09,-11.6% (inactive),
CC(C)CCNC(=O)C1CCC(=O)N1CCc1ccccc1 (stereo not given),,19.8,1.46% (inactive),
Fc1ccc(-c2cc(C(F)(F)F)nc(NCc3cccs3)n2)cc1,,10.1,11.1% (inactive),
CCOC(=O)C1(C)NC(c2cccc(C)c2)C2C(=O)N(c3ccccc3)C(=O)C21 (stereo not given),,1.72,7.92% (inactive),
CN1CCN(NC(=O)c2ccc(S(=O)(=O)N3CC4(C)CC3CC(C)(C)C4)cc2)CC1 (stereo not given),,3.86,-1.05% (inactive),
CN(C)S(=O)(=O)N(CCN1CCOCC1)Cc1ccccc1F,9.2 µM (active),6.57,,
O=C(C(c1ccccc1)c1ccccc1)N1CC[C@@]2(O)CCCC[C@H]2C1,,-2.81,-7.45% (inactive),
COCCn1c(=O)[nH]c2cc(C(=O)N3CCN(c4ccccc4F)CC3)ccc2c1=O,11.6 µM (active),-14.1,,
CC1(C)CC(CC(=O)O)CC(C)(C)N1,,0.961,-1.16% (inactive),
CCN(CC#CCC(O)(c1ccccc1)c1ccccc1)C(C)C,,1.67,-6.31% (inactive),
CCCCNC(=O)/C(C#N)=C/c1ccc(C(=O)OC)cc1,,-26.3,-11.1% (inactive),
Cc1cccc(-n2c(SCc3cc(=O)n4ccsc4n3)nc3ccccc32)c1,14.6 µM (active),-9.74,,
CC(=O)Nc1ccc(-n2c(C)nc(=O)c(-c3ccccc3)c2C)cc1,13 µM (active),13.2,,
CCn1cc(C2CC(=O)NC2=O)c2ccccc21 (stereo not given),,,15.1% (inactive),
